Source: PubChem
An excerpt weighted towards active compounds, which were near 3.2% of everything screened.
TexasRed fluor: Texas Red fluorescence interference in TRb-SRC2 counter-screen | TRb/SRC2 Texas Red total fluorescence interference | Potency, µM (highest dose often 106 µM), for inactives: top-dose fluorescence change, negative = quenching | 280,000 compounds, 0.29% hits | AID 1479; active = well fitted curve in either direction with a large enough effect; inconclusive = small, poorly fitted or top-dose-only effect
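Flags fluorescent or light-absorbing compounds by total fluorescence, S + 2P, at 555 nm excitation and 632 nm emission. Mixture: 20 nM Texas Red SRC2 peptide, 0.6 uM human TRb LBD, 1 uM T3, 5% DMSO; compound exposure 5 h at ambient temperature.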
Tau FP inhib: tau fibrillization inhibition (FP) | P10636 | K18 P301L tau heparin fibrillization, Alexa594 FP, 6 h | Potency, µM (series often up to 57.7 µM), without a hit: at the top dose activity, negative = inhibition, most hits filed as inhibitors | 280,000 compounds, 0.39% hits | AID 1468; note: nearly all actives have a fitted effect of over 55% in size
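Heparin (20 uM) drove fibril formation of recombinant tau K18 P301L, 15 uM unlabeled with 0.24 uM Alexa 594 label, for 6 hr at 37 C in 100 mM sodium acetate pH 7. Fluorescence polarization (555/632 nm) read 1 hr after 30 uM ThT.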
GoLoco inh red: RGS12 GoLoco-Gai1 interaction inhibition | Gai1:RGS12 GoLoco peptide FP, rhodamine, 10 min | 230,000 compounds, 0.44% hits | P63096 | AID 880 | Potency, µM (series often up to 61.6 µM), inactives show top-dose activity, negative = inhibition, most hits filed as inhibitors; active = well fitted inhibition curve with a large enough effect, not every such curve was filed as active; inactive = no such curve, though single readings can be large or run the other way; note: nearly all actives have a fitted effect of over 30% in size
Target sequence (P63096 whole entry, looked up): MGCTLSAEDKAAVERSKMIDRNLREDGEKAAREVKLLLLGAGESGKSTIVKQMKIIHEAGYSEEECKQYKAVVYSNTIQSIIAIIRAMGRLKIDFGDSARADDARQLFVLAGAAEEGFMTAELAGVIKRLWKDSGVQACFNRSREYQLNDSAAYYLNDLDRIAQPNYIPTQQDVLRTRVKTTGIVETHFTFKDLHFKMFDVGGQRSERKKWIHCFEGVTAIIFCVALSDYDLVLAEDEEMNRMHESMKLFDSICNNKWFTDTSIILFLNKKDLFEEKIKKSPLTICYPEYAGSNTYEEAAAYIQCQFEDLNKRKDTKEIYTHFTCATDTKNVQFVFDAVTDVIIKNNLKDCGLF
Tau fluor counter: counter-screen for tau fibril formation inhibitors; tau K18 P301L Alexa594 fluorescence, heparin fibrillization; AID 1463; Potency, µM (top dose mostly 57.7 µM), inactives show at the highest dose activity change, negative = decrease; 280,000 compounds, 0.93% hits; note: nearly all actives have a fitted effect of over 55% in size
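Human K18 P301L tau (15 uM unlabeled plus 0.24 uM Alexa 594-labeled, final) in 100 mM sodium acetate pH 7 was mixed with compound and 20 uM heparin and incubated 6 hr at 37 C.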
Tau fibril ThT: tau fibrillization inhibition (ThT binding). P10636. recombinant tau K18 P301L (four-repeat tau fragment), heparin-induced fibrillization, ThT fluorescence. Potency, µM (titrated, usually from 57.4 µM), inactives show at the top dose activity, negative = inhibition, most hits filed as inhibitors. 270,000 compounds, 2.1% hits. AID 1460; note: nearly all actives have a fitted effect of over 55% in size
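Aggregation was driven by heparin (20 uM final) acting on recombinant tau […] bearing P301L in 100 mM sodium acetate pH 7; fibrils were detected with Thioflavin T.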
TRb SRC2 PPI: disrupts binding of human TR beta to SRC2; P10828; AID 1469; 280,000 compounds, 0.065% hits; TRbeta-SRC2 peptide binding, fluorescence polarization; receptor liganded with 1 µM T3; Potency, µM (titrated, usually from 106 µM), for inactives: at the highest dose activity change, negative = inhibition, hits mostly inhibitors;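 note: plate controls were bound peptide for no effect and peptide without receptor for full effect; nearly all actives have a fitted effect of over 50% in size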
Target sequence (P10828 whole entry, looked up): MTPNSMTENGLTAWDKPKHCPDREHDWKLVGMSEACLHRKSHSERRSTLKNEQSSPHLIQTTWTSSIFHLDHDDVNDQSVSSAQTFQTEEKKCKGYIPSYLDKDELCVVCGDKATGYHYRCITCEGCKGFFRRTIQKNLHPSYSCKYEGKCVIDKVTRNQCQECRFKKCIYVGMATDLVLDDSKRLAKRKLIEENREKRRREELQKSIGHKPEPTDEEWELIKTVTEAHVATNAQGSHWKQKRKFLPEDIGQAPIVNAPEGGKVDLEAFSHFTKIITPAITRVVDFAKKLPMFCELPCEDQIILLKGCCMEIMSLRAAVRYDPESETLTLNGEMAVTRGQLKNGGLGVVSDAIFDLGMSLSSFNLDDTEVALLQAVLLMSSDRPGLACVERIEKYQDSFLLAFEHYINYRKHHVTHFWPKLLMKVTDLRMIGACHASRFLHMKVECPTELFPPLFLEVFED
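TRb LBD 0.6 uM + Texas Red SRC2 peptide 20 nM, 1 uM T3, Tris buffer w/ 5% DMSO; compound pinned, 5 h RT; FP read ex 555/em 632; normalized to unbound and bound controls.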
Active calls of the source: *; [ ] = remark or other dose. Unless noted, calls come from the whole dose curve; as a rule, active = well fitted curve in the direction sought with a large enough effect; inconclusive = small, poorly fitted or top-dose-only effect, or another doubt; inactive = no such curve, though single readings can be large; an effect the other way counts as inactive or inconclusive. Unless noted, % is set by controls: 0 for no effect and ±100 for the full control effect; potency is the fitted concentration of half-maximal effect.

What do the screens show for `COc1ccc(-c2n[nH]c(C)c2-c2cnn(-c3ccccc3)c2)c(O)c1C`?
TexasRed fluor: -1.4%; Tau FP inhib: inconclusive; GoLoco inh red: 5.2%; Tau fluor counter: 12.6µM*[quencher]; Tau fibril ThT: inconclusive; TRb SRC2 PPI: -13.3%

What do the screens show for `CC(=O)Nc1ccc(C2=NNC(=Nc3ccc(S(=O)(=O)N4CCOCC4)cc3)SC2)cc1`?
TexasRed fluor: -8.1%; Tau FP inhib: inconclusive; GoLoco inh red: 13.9%; Tau fluor counter: 15.8µM*[quencher]; Tau fibril ThT: 4.47µM*; TRb SRC2 PPI: -5.7%

Results for CN(C)c1ccc(N=C/C=C2/N(C)c3ccccc3C2(C)C)cc1 ?
TexasRed fluor: 10.5%; Tau FP inhib: inconclusive; GoLoco inh red: 68.7%; Tau fluor counter: inconclusive; Tau fibril ThT: 3.16µM*; TRb SRC2 PPI: -9.1%

Results for COc1ccc(-n2c(=O)c(-c3ccccc3)nc3cnc(N4CCOCC4)nc32)cc1 ?
GoLoco inh red: -3.7%

Results for COc1ccc(-c2nc(-c3ccccc3)c(-c3cc([N+](=O)[O-])ccc3C)[nH]2)cc1O ?
TexasRed fluor: -4.6%; Tau FP inhib: 3.8%; GoLoco inh red: 16.7%; Tau fluor counter: 14.1µM*[quencher]; Tau fibril ThT: inconclusive; TRb SRC2 PPI: -0.4%

What do the screens show for `COc1ccc(O)c(/C=N/n2c(-c3ccco3)csc2=Nc2cccnc2)c1`?
TexasRed fluor: 0.0%; Tau FP inhib: 1.0%; GoLoco inh red: 2.6%; Tau fluor counter: -17.4%; Tau fibril ThT: -14.3%; TRb SRC2 PPI: -7.8%

What do the screens show for `Cc1nccc(-c2cccc(N/N=C(\C#N)C(=O)c3ccccc3)c2)n1`?
TexasRed fluor: -7.9%; Tau FP inhib: 2.7%; GoLoco inh red: 1.8%; Tau fluor counter: inconclusive; Tau fibril ThT: 8.91µM*; TRb SRC2 PPI: 5.4%

How did COC(=O)[C@H]1O[C@@H](c2cc(OC)c(C)c(OC)c2O)[C@H](C)[C@@H](O)[C@H]1C do in these assays?
TexasRed fluor: -0.6%; Tau FP inhib: -0.6%; GoLoco inh red: -4.6%; Tau fluor counter: -2.8%; Tau fibril ThT: -3.4%; TRb SRC2 PPI: -1.0%

Results for CCOc1ccc(NS(=O)(=O)c2ccc3[nH]cc(C(=O)NC4CCCC4)c(=O)c3c2)cc1 ?
TexasRed fluor: -0.3%; Tau FP inhib: 25.1µM*; Tau fluor counter: inconclusive; Tau fibril ThT: -1.0%; TRb SRC2 PPI: -4.6%

How did Cc1ccc(-c2csc(-c3c[nH]c4ccccc34)n2)c(C)c1 do in these assays?
TexasRed fluor: -1.6%; Tau FP inhib: inconclusive; GoLoco inh red: -2.0%; Tau fluor counter: 10µM*[quencher]; Tau fibril ThT: 14.1µM*; TRb SRC2 PPI: 8.1%

Results for O=C(O/N=C\c1ccc(N2CCOCC2)c([N+](=O)[O-])c1)c1ccccc1Cl ?
TexasRed fluor: -3.2%; Tau FP inhib: 12.4%; GoLoco inh red: -4.1%; Tau fluor counter: inconclusive; Tau fibril ThT: 12.6µM*; TRb SRC2 PPI: 1.3%

How did CCCCn1c(N)c(-c2nc3ccccc3s2)c2c([N+](=O)[O-])nn(CC)c(=O)c21 do in these assays?
TexasRed fluor: -1.6%; Tau FP inhib: 15.4%; GoLoco inh red: 5.1%; Tau fluor counter: inconclusive; Tau fibril ThT: inconclusive; TRb SRC2 PPI: 0.8%

What do the screens show for `O=C(O)c1cc(-c2ccc(/C=N/Nc3ccc([N+](=O)[O-])cn3)o2)ccc1Cl`?
TexasRed fluor: -11.4%; Tau FP inhib: -5.2%; GoLoco inh red: 15.9%; Tau fluor counter: inconclusive; Tau fibril ThT: 1.26µM*; TRb SRC2 PPI: 3.1%

What do the screens show for `CCN1CCN(c2ccc(N=Cc3ccc(O)cc3O)cc2)CC1`?
TexasRed fluor: -1.4%; Tau FP inhib: inconclusive; GoLoco inh red: 14.1%; Tau fluor counter: inconclusive; Tau fibril ThT: 15.8µM*; TRb SRC2 PPI: -5.6%

Results for CCCCCC(N)=O ?
TexasRed fluor: -1.9%; GoLoco inh red: -8.9%; TRb SRC2 PPI: 3.7%

What do the screens show for `CCCCCCCCCCCCCCCCOC[C@H](COP(=O)([O-])OCC[N+](C)(C)C)OC(=O)CCCCCCCC(=O)O`?
TexasRed fluor: -0.1%; TRb SRC2 PPI: 1.5%

How did Cc1ccc(C2CC(=O)Oc3ccc(C(C)(C)C)cc32)cc1 (stereo unspecified) do in these assays?
TexasRed fluor: 3.2%; Tau FP inhib: -7.5%[81.3 µM]; GoLoco inh red: 8.1%[88.7 µM]; Tau fluor counter: -8.8%[81.3 µM]; Tau fibril ThT: -5.2%[81.4 µM]; TRb SRC2 PPI: 5.5%

How did O=c1[nH]sc2ccccc12 do in these assays?
TexasRed fluor: -3.2%[201 µM]; Tau FP inhib: 25.1µM*; GoLoco inh red: -34.3%; Tau fluor counter: -14.5%; Tau fibril ThT: 11.2µM*; TRb SRC2 PPI: 2.4%[201 µM]

Results for Cc1ccccc1NCC(=O)N=Nc1c(O)[nH]c2ccc([N+](=O)[O-])cc12 ?
TexasRed fluor: -5.1%; Tau FP inhib: 6.3%; GoLoco inh red: 1.3%; Tau fluor counter: 17.8µM*[quencher]; Tau fibril ThT: inconclusive; TRb SRC2 PPI: 6.8%

Results for O=[N+]([O-])c1cc(/C=N/O)ccc1N1CCCC1 ?
TexasRed fluor: -7.4%; Tau FP inhib: -2.8%; GoLoco inh red: -4.2%; Tau fluor counter: -9.3%; Tau fibril ThT: inconclusive; TRb SRC2 PPI: -1.4%

How did COc1cccc(/C=N/NC(=O)c2ccc3nc[nH]c3c2)c1O do in these assays?
TexasRed fluor: -8.8%; Tau FP inhib: -13.0%; GoLoco inh red: 10.6%; Tau fluor counter: -24.7%; Tau fibril ThT: inconclusive; TRb SRC2 PPI: -2.6%

How did COc1cc([N+](=O)[O-])ccc1NC(=O)Nc1ccc2c(c1)OCCO2 do in these assays?
TexasRed fluor: -3.6%; Tau FP inhib: inconclusive; GoLoco inh red: 3.3%; Tau fluor counter: 15.8µM*[quencher]; Tau fibril ThT: 12.6µM*; TRb SRC2 PPI: 10.2%

Results for Nc1cccc2c1C(=O)N(C(=O)/C=C/c1cccc(Br)c1)C2=O ?
TexasRed fluor: -2.3%; Tau FP inhib: inconclusive; GoLoco inh red: 11.8%; Tau fluor counter: -23.7%; Tau fibril ThT: 25.1µM*; TRb SRC2 PPI: 4.4%

What do the screens show for `Cc1ccc(/C=N/Nc2nc(C(C)(C)C)cs2)o1`?
TexasRed fluor: -5.7%; Tau FP inhib: inconclusive; GoLoco inh red: 19.0%; Tau fluor counter: inconclusive; Tau fibril ThT: inconclusive; TRb SRC2 PPI: 0.3%

Results for CC(=O)NC1C(O)C[C@@](O)(C(=O)O)OC1[C@@H](O)C(O)CO (stereo partly specified) ?
TexasRed fluor: -1.5%; Tau FP inhib: -4.1%; GoLoco inh red: 2.7%; Tau fluor counter: -0.3%; Tau fibril ThT: 4.6%; TRb SRC2 PPI: -1.4%

What do the screens show for `CC(=Nc1ccccc1O)c1sc2ccccc2c1O`?
TexasRed fluor: -2.2%; Tau FP inhib: 17.7%; GoLoco inh red: 7.6%; Tau fluor counter: 28.2µM*[quencher]; Tau fibril ThT: 5.01µM*; TRb SRC2 PPI: -8.2%
